# Assay results reported in PubChem BioAssay AID598 (SRMLSC, 2007).
# The campaign covered roughly 85,000 compounds. About 5,100 (6%) were called active.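 The calls were made as follows: active = viability at or below 40%; inactive = viability above 40%.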 For the sample, actives were picked, then their nearest neighbours and some compounds at random.
# Test: proliferation blockers of H69AR lung cancer cells, primary screen, cell-based, human, 86K library (AID 598);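 also: multidrug resistant small cell line overexpressing MRP-1 efflux transporter; 100% = mean luminescence of untreated control wells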
# Details: H69AR lung tumor viability, ATP luminescence, 72 h; at 10 µM; hits give low values
row,SMILES,viability
1,O=C1N=C(N2CCCC2)S/C1=C\c1cccc(Br)c1,36.9% (active)
2,Clc1cccc(N=C2NN=C(c3ccc4c(c3)OCCO4)CS2)c1,1.44% (active)
3,COc1ccc(N2CCN(C(=O)CCc3nc(-c4ccc(C)cc4)no3)CC2)cc1,98.4% (inactive)
4,CCCCOc1ccc(N(CC(=O)NCC2CCCO2)C(=O)CCC(=O)Nc2cc(C)ccn2)cc1 (configuration not stated),102% (inactive)
5,O=C1c2ccccc2S(=O)(=O)N1CC(O)Cn1c2ccccc2c2ccccc21 (configuration not stated),92.4% (inactive)
6,CCOC(=O)C1CSC(CC(=O)Nc2ccc(OCC)cc2)C(=O)N1 (configuration not stated),86.6% (inactive)
7,CC(C)NC(=O)C(=O)NCCN1CCN(S(=O)(=O)c2ccc(Cl)cc2)CC1,94.6% (inactive)
8,CCOC(=O)c1c(C)oc2cc(Br)c(OCC(N)=O)cc12,80.2% (inactive)
9,COc1ccccc1CNS(=O)(=O)c1ccc(C)cc1,86.8% (inactive)
10,Cc1cc(C)n(C(=O)CCNC(=O)c2ccccc2Cl)n1,104% (inactive)
11,COC(=O)c1ccc(CSc2nnc(NC(C)C)s2)cc1,98.2% (inactive)
12,Cn1c(=O)c2c(nc(N3CCCCCC3)n2CC(=O)c2ccc(Br)cc2)n(C)c1=O,46.8% (inactive)
13,COc1ccc(/C(N)=N/OC(=O)Oc2ccccc2)cc1,82.6% (inactive)
14,CCOC(=O)C1CCCN(C(=O)CN(c2ccc(OC)cc2)S(=O)(=O)c2c(C)noc2C)C1 (configuration not stated),78.5% (inactive)
15,CC1CCc2c(sc(NC(=O)c3ccc(Cn4cc(Br)cn4)o3)c2C(N)=O)C1 (configuration not stated),101% (inactive)
16,COc1c(C)cccc1C(=O)Nc1cc(Cl)ccc1N1CCOCC1,82.7% (inactive)
17,Cc1cccc(N(CC(=O)N2CCOCC2)S(C)(=O)=O)c1,98% (inactive)
18,CCn1c(COc2ccc(OC)cc2)nnc1SCC(=O)Nc1cc(OC)ccc1OC,71.4% (inactive)
19,COC(=O)c1nc2ccccc2s1,86.8% (inactive)
20,Cc1ccc(Cn2c(C)nc3c(c2=O)c2nc4ccccc4nc2n3Cc2ccco2)cc1,83.3% (inactive)
21,O=C(Nc1ccccc1)Nc1ccccc1C(=O)NCc1ccco1,99.2% (inactive)
22,CCN(CC)CCn1c2ccc(Cl)cc2c2nc(C)sc21,20.6% (active)
23,N#CC1=C(N)Oc2c(sc3ccccc23)C1c1ccco1 (configuration not stated),14.4% (active)
24,COC(=O)Nc1ccc(S(=O)(=O)N2CCN(CCN3C(=O)C4C5C=CC(C5)C4C3=O)CC2)cc1 (configuration not stated),79.9% (inactive)
25,Cc1cc(=O)oc2ccc(OCC(=O)O)cc12,97.4% (inactive)

row,SMILES,viability
1,CCCCOC(=O)Cn1c(=N)n(CCN(CC)CC)c2ccccc21,91.2% (inactive)
2,CCCCCCc1cc2cc(-c3nnc(-c4cccc(OC)c4)o3)c(=O)oc2cc1O,2.32% (active)
3,O=C(c1cn(-c2ccccc2)nc1-c1cccnc1)N1CCCCC1,90.8% (inactive)
4,Oc1ccc(-c2csc(Nc3cccnc3)n2)cc1,54.4% (inactive)
5,O=C(/C=C/c1ccc(Cl)cc1Cl)c1cccnc1,0.85% (active)
6,CCOCCCNC(=O)C(NC(=O)CNC(=O)c1ccccc1)c1ccc(C)cc1 (configuration not stated),101% (inactive)
7,CC(C)(C)c1ccc(NC(=O)NCc2ccco2)cc1,39.5% (active)
8,Cc1cc(C)c2[nH]c(=O)c(C(c3nnnn3Cc3ccc4c(c3)OCO4)N3CCCC3)cc2c1 (configuration not stated),68.1% (inactive)
9,COc1ccccc1NC(=O)CC(NCCN(C)C)C(=O)O (configuration not stated),99.1% (inactive)
10,CCOC(=O)C(C)n1cnc2sc(C)c(C)c2c1=O (configuration not stated),89.3% (inactive)
11,O=C(NCc1ccccc1)C1CCCN(S(=O)(=O)c2cccs2)C1 (configuration not stated),95.6% (inactive)
12,Cc1ccc(/C=N/NC(=O)C2=NNC(c3ccccc3)(c3ccccc3)C2)c(O)c1,40.7% (inactive)
13,COc1ccc(-c2nnc(SC(C)C#N)o2)cc1 (configuration not stated),86.7% (inactive)
14,O=C(Cn1cnc2c(nnn2Cc2ccc(F)cc2)c1=O)NCc1ccc2c(c1)OCO2,95.8% (inactive)
15,C=CCn1c(CSc2nc3ccccc3s2)nnc1SCC(=O)NCc1ccco1,54.6% (inactive)
16,CCCN1CC=C2C(C#N)=C(N)C(C#N)(C#N)C(c3cc(OC)ccc3OC)C2C1 (configuration not stated),31.8% (active)
17,N#Cc1c2c(c(N3CCN(CCO)CC3)n3c1nc1ccccc13)CCCC2,85.5% (inactive)
18,Cc1cc(-n2nc(C)cc2C)n2nc(C)c(-c3ccccc3)c2n1,68.4% (inactive)
19,CCCC(NS(=O)(=O)c1ccc(OC)cc1)C(=O)O (configuration not stated),104% (inactive)
20,CS(=O)(=O)n1nc(-c2ccccc2)nc1NCc1ccco1,96.7% (inactive)
21,O=C(NCCCN1CCCCC1)c1ccc2c(c1)NC(=O)C(N1CCOCC1)S2 (configuration not stated),98.8% (inactive)
22,CC(C)C(=O)N1c2ccccc2NC2=C(C(=O)CCC2)C1c1ccc(N(C)C)cc1 (configuration not stated),74.9% (inactive)
23,CCCc1nc(NCc2ccc3c(c2)OCO3)c2nnn(Cc3ccccc3Cl)c2n1,24.6% (active)
24,O=C(c1cccc(N2CCCC2=O)c1)N1CCOCC1,110% (inactive)
25,CN(C)CCNC(CC(=O)Nc1ccc(Cl)c(Cl)c1)C(=O)O (configuration not stated),99.7% (inactive)

row,SMILES,viability
1,CCn1c2ccccc2c2cc(NC(=S)N3CCOCC3)ccc21,20.1% (active)
2,Cc1ccc(OCC(=O)Nc2ccc(-c3nnc(-c4ccco4)o3)cc2)cc1,90.5% (inactive)
3,CCC1CCCCN1CCCNC(=O)C1CCC(Cn2c(=O)[nH]c3ccccc3c2=O)CC1 (configuration not stated),77.4% (inactive)
4,Cc1ccc2c(c1)N(CC(=O)N(Cc1ccccn1)Cc1ccco1)C(=O)C(C(C)C)O2 (configuration not stated),35% (active)
5,CCCCNC(=O)CSc1nc2n[nH]c(C)c2c(=N)n1-c1cccc(Cl)c1C,15.5% (active)
6,CCn1c(=O)cc(OCC(=O)NCCCN2CCN(c3cccc(Cl)c3)CC2)c2ccccc21,43.8% (inactive)
7,COCCCn1c2nc3ccccc3nc2c2c(=O)n(Cc3ccc(Cl)cc3)c(C)nc21,64.8% (inactive)
8,Cc1ccc2nc(-c3ccc(SCC(=O)Nc4cc(C)on4)nc3)[nH]c2c1,10.7% (active)
9,O=C(Cc1c(O)c2ccccc2[nH]c1=O)NCc1ccccc1,101% (inactive)
10,O=C(CSc1nnc(-c2cccs2)n1Cc1ccccc1)N1CCc2ccccc2C1,29.9% (active)
11,CC/C(O)=N\S(=O)(=O)c1ccc(N=NN(C)C)cc1,85.7% (inactive)
12,O=C1Nc2c(Br)cc(Br)cc2C1(O)N1CCOCC1 (configuration not stated),31.2% (active)
13,CCOC(=O)c1cnc(SCC(=O)NCc2ccco2)nc1N,91.3% (inactive)
14,Cc1cccc(NC(=O)CSc2nnc(NC(=O)CN3CCOCC3)s2)c1,79.3% (inactive)
15,COc1ccc(C2=NO[C@@H]3C(=O)N(Cc4ccccc4)C(=O)[C@H]23)cc1OC,95.8% (inactive)
16,COc1ccc(C(C#N)N2N=C(C)CC2(C)C)cc1 (configuration not stated),104% (inactive)
17,O=C(Nc1ccc2c(c1)OCCO2)C(c1ccc(F)cc1)N1CCCCC1 (configuration not stated),99.9% (inactive)
18,O=C(NCc1ccco1)c1cc(-c2cccnc2)nc2ccc(Cl)cc12,68.3% (inactive)
19,O=c1onc(-c2cccs2)n1Cc1ccccc1,95.9% (inactive)
20,CCCNC(=O)N1CCN(C(=O)NCCC)CC1,104% (inactive)
21,CCOc1ccc(-n2c(N)c(C(=O)NCC3CCCO3)sc2=S)cc1 (configuration not stated),94.8% (inactive)
22,CCOc1c(Br)cc(/C=C2\C(=O)N(CCC#N)N=C2C)cc1OC,26.2% (active)
23,CCCCn1c(SCC(=O)N2CCC(C(=O)OCC)CC2)nc2cc(S(N)(=O)=O)ccc21,48.4% (inactive)
24,OCCCN1c2ccccc2Nc2nnc(-c3ccccc3)cc21,39.4% (active)
25,O=C(CN1CCCCCC1)N1c2ccccc2Sc2ccc(C(F)(F)F)cc21,36.8% (active)

row,SMILES,viability
1,O=C(NC1=NCCS1)c1ccc(Cl)s1,93.3% (inactive)
2,C=CCc1ccc(OCCOc2cccc(/C=N/n3cnnc3)c2)c(OC)c1,80.3% (inactive)
3,COc1ccc(C(=O)NC(=O)CSc2nnc(-c3ccco3)n2-c2ccccc2)cc1,95.2% (inactive)
4,Cc1ccc(-c2cnc(NC(=O)CCC(=O)N(C)Cc3ccccc3)n2C)cc1,100% (inactive)
5,OC(CN1C2=NCCCN2c2ccccc21)c1ccc(Br)cc1 (configuration not stated),86.5% (inactive)
6,O=C(CN1CCN(C(=O)c2ccco2)CC1)Nc1ccc2c(c1)OCO2,110% (inactive)
7,CCOc1ccc(NC(=O)CN(C)CC(=O)Nc2cccc(Cl)c2C)cc1OCC,48.5% (inactive)
8,CCn1nccc1C(=O)Nc1ccc(Cl)c(Cl)c1,77% (inactive)
9,COc1cc(OC)c(-n2c(C)cc(C=O)c2C)cc1Cl,104% (inactive)
10,Cc1ccc(-n2ncc3c2ncn2nc(-c4ccco4)nc32)c(C)c1,78.6% (inactive)
11,CCC(=O)Nc1sc(C(=O)N2CCCCC2)c(C)c1C#N,96.9% (inactive)
12,O=C(Nc1ccc2ccccc2c1)Nc1ccc2snnc2c1,7.33% (active)
13,Cc1ccc(-c2cc(C(=O)NCC3CCCO3)c3ccccc3n2)o1 (configuration not stated),87.9% (inactive)
14,CCSc1nc(-c2ccc(OC)cc2)cc(-c2ccc(OC)cc2)c1C#N,88% (inactive)
15,CCOC(=O)C1=C(CN2CCc3ccccc32)NC(=O)NC1c1ccc(Cl)cc1 (configuration not stated),48.1% (inactive)
16,COc1ccccc1NC1=NC2(CCCC2)N=C(N)N1,91.5% (inactive)
17,O=C(CCS(=O)(=O)c1ccccc1)Nc1nc2c(s1)CCCC2,17.5% (active)
18,Cc1nnc(SCC(=O)NC(=O)NC2CCCC2)n1N,109% (inactive)
19,O=C(Nc1ccc(-c2nnc(-c3ccccc3)o2)cc1)C1CCCO1 (configuration not stated),86% (inactive)
20,CC1Cc2ccccc2N1C(=O)CSc1nc2ccccc2o1 (configuration not stated),74.2% (inactive)
21,Cn1nc(-c2ccc(Cl)cc2)c2cc(C(=O)NCc3ccco3)sc21,68.1% (inactive)
22,Cc1cc(C)nc(-n2nc(C)cc2NC(=O)c2ccc(Br)o2)n1,36.5% (active)
